For some assays here: Entries with a potency or affinity are not part of this list. Active and inactive are the calls of the source. Unless noted, no rule for the calls is given here.
What was measured:
[1] = antimalarial activity against Dd2 strain (AID 2302;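 active = growth inhibition above 50% at the single 2 µM test dose, taken to imply half-maximal potency below 2 µM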;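 also: 0% = DMSO untreated growth and 100% = chloroquine plus artemisinin killed control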); settings: P. falciparum Dd2 in RBCs, LDH growth readout, 72 h; at 2 µM; active compounds read high
[2] = human hepatoma cell viability loss – ATP luminescence, cytotoxicity control for P. falciparum antimalarial project, primary screen (AID 2303;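 active = inhibition above 50%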;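 also: 0% = DMSO wells and 100% = digitonin-killed cells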); settings: HepG2 viability, 24-48 h, at 10 µM, active compounds read high
[3] = biological target: L-lactate dehydrogenase (Plasmodium falciparum (isolate CDC / Honduras)) (UniProt Q27743); assay: PfLDH activity inhibition – cell lysate, 3D7 strain, counter-screen for P. falciparum growth inhibition project (AID 2304);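 also: 0% = vehicle and 100% = reference inhibitor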; settings: P. falciparum 3D7 crude extract, LDH APAD/NBT absorbance; at 2 µM; active compounds read high
Sequence of L-lactate dehydrogenase (Plasmodium falciparum (isolate CDC / Honduras)) (Q27743 whole entry, looked up): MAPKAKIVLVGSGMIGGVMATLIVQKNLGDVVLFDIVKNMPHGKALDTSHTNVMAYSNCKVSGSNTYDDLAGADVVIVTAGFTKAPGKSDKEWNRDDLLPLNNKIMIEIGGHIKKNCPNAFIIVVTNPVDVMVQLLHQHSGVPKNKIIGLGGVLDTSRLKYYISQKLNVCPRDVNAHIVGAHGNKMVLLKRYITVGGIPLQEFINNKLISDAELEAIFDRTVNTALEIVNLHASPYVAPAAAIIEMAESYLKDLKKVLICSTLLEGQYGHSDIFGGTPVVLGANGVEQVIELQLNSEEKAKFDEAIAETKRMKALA

[4] = inhibition of 3D7 malaria parasite growth – strain 3D7 (AID 2306);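 also: 0% = DMSO wells and 100% = chloroquine plus artemisinin control wells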; settings: P. falciparum 3D7 erythrocytic growth, LDH absorbance, 72 h; at 2 µM; active compounds read high
[5] = biological target: Calcium-dependent protein kinase 1 (Plasmodium falciparum (isolate 3D7)) (UniProt P62344); assay: PfCDPK1 kinase inhibitors, biochemical, TCAMS library (AID 1159585; cut-off not given, nearly all actives have IC50 up to about 0.98 µM;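 also: inhibitors leave more ATP so luminescence rises with inhibition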); settings: recombinant PfCDPK1, Kinase-Glo ATP depletion luminescence
Sequence of Calcium-dependent protein kinase 1 (Plasmodium falciparum (isolate 3D7)) (P62344 whole entry, looked up): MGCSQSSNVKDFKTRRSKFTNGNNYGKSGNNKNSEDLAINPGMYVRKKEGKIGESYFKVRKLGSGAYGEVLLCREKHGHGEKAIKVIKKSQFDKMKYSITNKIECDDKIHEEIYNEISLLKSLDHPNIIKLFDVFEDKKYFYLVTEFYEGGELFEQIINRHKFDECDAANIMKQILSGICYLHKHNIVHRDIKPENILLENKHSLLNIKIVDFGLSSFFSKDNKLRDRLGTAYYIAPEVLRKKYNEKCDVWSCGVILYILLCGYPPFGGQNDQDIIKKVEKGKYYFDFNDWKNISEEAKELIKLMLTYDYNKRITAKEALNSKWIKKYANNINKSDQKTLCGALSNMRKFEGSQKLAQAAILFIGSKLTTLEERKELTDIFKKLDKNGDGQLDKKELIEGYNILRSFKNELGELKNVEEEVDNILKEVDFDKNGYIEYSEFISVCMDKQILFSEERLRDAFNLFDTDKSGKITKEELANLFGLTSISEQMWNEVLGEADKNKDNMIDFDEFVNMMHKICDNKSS

[6] = biological target: Plasmodium falciparum protein kinase 6 (PK6, PF3D7_1337100) (UniProt Q8IDW1); assay: PfPK6 kinase inhibitors, biochemical, TCAMS library (AID 1159586); settings: recombinant PfPK6, Kinase-Glo ATP depletion luminescence
Sequence of Plasmodium falciparum protein kinase 6 (PK6, PF3D7_1337100) (Q8IDW1 1-305): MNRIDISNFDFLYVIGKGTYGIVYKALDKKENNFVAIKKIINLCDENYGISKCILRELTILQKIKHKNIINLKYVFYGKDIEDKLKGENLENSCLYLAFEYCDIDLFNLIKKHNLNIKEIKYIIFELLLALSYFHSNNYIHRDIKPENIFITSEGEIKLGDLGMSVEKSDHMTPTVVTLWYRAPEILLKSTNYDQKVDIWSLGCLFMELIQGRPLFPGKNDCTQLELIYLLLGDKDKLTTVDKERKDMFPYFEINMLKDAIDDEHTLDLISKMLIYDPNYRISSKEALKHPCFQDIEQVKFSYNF

[7] = biological target: Protein kinase 7 (PK7), Plasmodium falciparum 3D7 (PF3D7_0213400) (UniProt Q7YTF7); assay: inhibition of Plasmodium PK7 catalytic activity – biochemical, TCAMS antimalarial set, Kinase-Glo luminescence (AID 1159587); settings: recombinant PfPK7, Kinase-Glo ATP depletion luminescence
Sequence of Protein kinase 7 (PK7), Plasmodium falciparum 3D7 (PF3D7_0213400) (Q7YTF7 1-343): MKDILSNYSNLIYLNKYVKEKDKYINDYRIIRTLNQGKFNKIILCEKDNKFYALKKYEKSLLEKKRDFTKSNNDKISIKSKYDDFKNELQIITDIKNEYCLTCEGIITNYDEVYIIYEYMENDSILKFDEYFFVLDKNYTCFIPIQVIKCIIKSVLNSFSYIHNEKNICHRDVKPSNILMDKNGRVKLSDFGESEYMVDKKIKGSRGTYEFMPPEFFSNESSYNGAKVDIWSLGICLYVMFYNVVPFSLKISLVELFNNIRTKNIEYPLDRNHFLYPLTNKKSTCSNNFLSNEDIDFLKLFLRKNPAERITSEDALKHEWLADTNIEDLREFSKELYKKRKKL

[8] = biological target: Calcium-dependent protein kinase 4 (Plasmodium falciparum (isolate 3D7)) (UniProt Q8IBS5); assay: PfCDPK4 kinase inhibitors, biochemical, TCAMS library (AID 1159588; cut-off not given, nearly all actives have IC50 up to about 0.91 µM); settings: recombinant PfCDPK4, Kinase-Glo ATP depletion luminescence
Sequence of Calcium-dependent protein kinase 4 (Plasmodium falciparum (isolate 3D7)) (Q8IBS5 whole entry, looked up): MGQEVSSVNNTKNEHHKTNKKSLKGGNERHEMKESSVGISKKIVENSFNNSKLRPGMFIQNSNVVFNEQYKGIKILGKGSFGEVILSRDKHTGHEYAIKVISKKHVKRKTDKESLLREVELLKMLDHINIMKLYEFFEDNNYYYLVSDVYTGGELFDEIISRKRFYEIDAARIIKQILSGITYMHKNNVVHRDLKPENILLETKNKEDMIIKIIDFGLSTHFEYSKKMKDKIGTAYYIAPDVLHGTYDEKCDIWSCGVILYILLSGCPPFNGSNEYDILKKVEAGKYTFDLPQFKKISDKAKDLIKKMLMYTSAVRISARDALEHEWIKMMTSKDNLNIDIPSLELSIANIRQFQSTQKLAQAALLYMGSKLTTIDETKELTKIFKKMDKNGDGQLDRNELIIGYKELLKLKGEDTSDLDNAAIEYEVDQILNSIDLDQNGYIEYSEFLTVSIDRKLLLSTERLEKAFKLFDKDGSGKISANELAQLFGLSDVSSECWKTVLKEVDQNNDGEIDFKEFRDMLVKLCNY

COc1ccc(-c2ccc(NC(=O)c3cccc(Cl)c3)cc2)cc1CNC(C)C
inactive: inhibition [2] 26% | inhibition [3] 1% | outcome [5] | outcome [6] | outcome [7] | outcome [8]
active: growth inhibition [1] 88% | growth inhibition [4] 100%

CN(C)CCc1coc2ccc(C(=O)Nc3ccc(-c4ccc(O)cc4)cc3)cc12
active: growth inhibition [4] 101%
inactive: growth inhibition [1] 40% | inhibition [2] 28% | inhibition [3] -3% | outcome [5] | outcome [6] | outcome [7] | outcome [8]

CCc1cn2c3c(cc(C(=O)N[C@@H](Cc4cc(F)cc(F)c4)[C@H](O)CNC4CCCCC4)cc13)N(C)S(=O)(=O)CC2
inactive: inhibition [2] 9% | inhibition [3] -6% | outcome [5] | outcome [6] | outcome [7] | outcome [8]
active: growth inhibition [1] 99% | growth inhibition [4] 100%

O=C(c1ccc([N+](=O)[O-])o1)N1CCN(c2nc3c(Cl)cccc3s2)CC1
active: growth inhibition [1] 87% | growth inhibition [4] 91%
inactive: inhibition [2] -12% | inhibition [3] 6% | outcome [5] | outcome [6] | outcome [7] | outcome [8]

Cc1cccc(Cn2nc(-c3ccccc3)c(N3CCCCC3)cc2=O)c1
active: growth inhibition [4] 98%
inactive: growth inhibition [1] -2% | inhibition [2] 29% | inhibition [3] 0% | outcome [5] | outcome [6] | outcome [7] | outcome [8]

CC(C)(C)c1ccc(-c2ccccc2CNC(=O)c2cccc(O)c2)cc1
inactive: inhibition [2] 3% | inhibition [3] -2% | outcome [5] | outcome [6] | outcome [7] | outcome [8]
active: growth inhibition [1] 88% | growth inhibition [4] 99%

CCOC(=O)c1ccc(NC(=O)N[C@@H](Cc2ccccc2)C(=O)NC2CCN(Cc3ccc(O)c(OC)c3)C2)cc1 (stereo not given in full)
active: growth inhibition [4] 88%
inactive: growth inhibition [1] 0% | inhibition [2] -1% | inhibition [3] -2% | outcome [5] | outcome [6] | outcome [7] | outcome [8]

COc1cc2c(c(Cl)c1OC)CCN(C(=O)C(F)(F)F)CC2c1ccccc1 (stereo not given)
active: growth inhibition [1] 101% | growth inhibition [4] 101%
inactive: inhibition [2] 7% | inhibition [3] 8% | outcome [5] | outcome [6] | outcome [7] | outcome [8]

Cn1cnc2c(Nc3ccncc3)nc(-c3ccc(OC(F)(F)F)cc3)nc21
inactive: inhibition [2] 28% | inhibition [3] -1% | outcome [5] | outcome [6] | outcome [7] | outcome [8]
active: growth inhibition [1] 65% | growth inhibition [4] 102%

c1ccc2c(NCCc3cnc[nH]3)c3ccccc3nc2c1
inactive: growth inhibition [1] -1% | inhibition [2] 20% | inhibition [3] 6% | outcome [5] | outcome [6] | outcome [7] | outcome [8]
active: growth inhibition [4] 91%

O=C(NC1CCN(CCC[C@]2(c3ccc(Cl)c(Cl)c3)CCCN(C(=O)c3ccccc3)C2)CC1)c1ccc(Cl)cc1
inactive: growth inhibition [1] 4% | inhibition [3] -1% | outcome [5] | outcome [6] | outcome [7] | outcome [8]
active: inhibition [2] 56% | growth inhibition [4] 95%

CS(=O)(=O)c1ccc2nc(-c3cc(-c4ccc(OCCN5CCOCC5)cc4)cnc3N)[nH]c2c1
inactive: inhibition [2] 43% | inhibition [3] -4% | outcome [5] | outcome [6] | outcome [7] | outcome [8]
active: growth inhibition [1] 99% | growth inhibition [4] 100%

COc1cc(Cc2cnc(N)nc2N)cc(OCC(C)(C)C(=O)O)c1OC
active: growth inhibition [4] 89%
inactive: growth inhibition [1] -4% | inhibition [2] -3% | inhibition [3] -2% | outcome [5] | outcome [6] | outcome [7] | outcome [8]

N=C(N)c1ccc(NC(=O)Cc2nc3ccc(C(=N)N)cc3[nH]2)cc1
active: growth inhibition [1] 81% | growth inhibition [4] 87%
inactive: inhibition [2] 4% | inhibition [3] 2% | outcome [5] | outcome [6] | outcome [7] | outcome [8]

CC(=O)c1ccc(NC(=O)Nc2ccc(N(C)c3ccnc(NC4CC4)n3)cc2)cc1
inactive: inhibition [3] 1% | outcome [5] | outcome [6] | outcome [7] | outcome [8]
active: growth inhibition [1] 60% | inhibition [2] 59% | growth inhibition [4] 100%

CC(C)(C)c1cc(C(=O)N2CCN(c3ncccc3C(F)(F)F)CC2)n(Cc2ccccc2)n1
inactive: inhibition [2] -8% | inhibition [3] 1% | outcome [5] | outcome [6] | outcome [7] | outcome [8]
active: growth inhibition [1] 99% | growth inhibition [4] 100%

CCn1cnc2c(N3CCCC3=O)cc(C(=O)N[C@@H](Cc3ccccc3)[C@H](O)CNC3CCCCC3)cc21
active: growth inhibition [1] 94% | growth inhibition [4] 98%
inactive: inhibition [2] -2% | inhibition [3] -5% | outcome [5] | outcome [6] | outcome [7] | outcome [8]

S=C(NN=Cc1ccccn1)Nc1ccc2c(c1)OCCO2
active: inhibition [2] 55% | growth inhibition [4] 82%
inactive: growth inhibition [1] 33% | inhibition [3] 6% | outcome [5] | outcome [6] | outcome [7] | outcome [8]

COc1cc(CN2CCC(N3CCc4cc(NC(=O)c5cc(C)on5)ccc43)C2)ccc1F (stereo not given)
inactive: inhibition [2] 1% | inhibition [3] 0% | outcome [5] | outcome [6] | outcome [7] | outcome [8]
active: growth inhibition [1] 96% | growth inhibition [4] 91%

CC(CCCCCC(=O)Nc1ccc(CC(C)NCCc2cccc(Cl)c2)cc1)NCCc1cccc(Cl)c1 (stereo not given)
active: inhibition [2] 99% | growth inhibition [4] 91%
inactive: growth inhibition [1] 37% | inhibition [3] 1% | outcome [5] | outcome [6] | outcome [7] | outcome [8]

CN(C)CCC(O)C=C(c1ccc(Cl)cc1)c1ccc(Cl)cc1 (stereo not given)
inactive: inhibition [2] 33% | inhibition [3] 1% | outcome [5] | outcome [6] | outcome [7] | outcome [8]
active: growth inhibition [1] 85% | growth inhibition [4] 93%

Cc1ccc(-n2c(=O)c3cccnc3n2CC(=O)Nc2cccc(C)c2C)cc1
active: growth inhibition [4] 96%
inactive: growth inhibition [1] 20% | inhibition [2] 9% | inhibition [3] -3% | outcome [5] | outcome [6] | outcome [7] | outcome [8]

O=C(Nc1ccc(N2CCN(C(=O)C=Cc3ccccc3)CC2)c(Cl)c1)c1ccc([N+](=O)[O-])o1
active: growth inhibition [1] 90% | inhibition [2] 98% | growth inhibition [4] 97%
inactive: inhibition [3] -5% | outcome [5] | outcome [6] | outcome [7] | outcome [8]

CCOC(=O)CCCCCNC[C@H](O)c1ccccc1
active: growth inhibition [4] 98%
inactive: growth inhibition [1] 0% | inhibition [2] 2% | inhibition [3] 5% | outcome [5] | outcome [6] | outcome [7] | outcome [8]

CCCN(CCC)C(=O)c1cc(C(=O)N[C@@H](Cc2ccccc2)[C@H](O)CNC2CC2)cc(N2CCCCS2(=O)=O)c1
inactive: inhibition [2] -3% | inhibition [3] 0% | outcome [5] | outcome [6] | outcome [7] | outcome [8]
active: growth inhibition [1] 98% | growth inhibition [4] 100%

CCCc1cc(OC)c(CC2c3cc(O)c(Cl)cc3CCN2C)cc1OC (stereo not given)
active: growth inhibition [1] 99% | growth inhibition [4] 100%
inactive: inhibition [2] 19% | inhibition [3] -5% | outcome [5] | outcome [6] | outcome [7] | outcome [8]

CNC(=O)C1Cc2c([nH]c3cc(Cl)ccc23)C2(CCN(CCc3ccccc3)CC2)N1 (stereo not given)
inactive: growth inhibition [1] 3% | inhibition [2] 14% | inhibition [3] 4% | outcome [5] | outcome [6] | outcome [7] | outcome [8]
active: growth inhibition [4] 91%

CC(O)c1cccc(-c2ccc(Nc3ccnc4cc(-c5nccs5)ccc34)cc2)c1 (stereo not given)
inactive: inhibition [2] 31% | inhibition [3] -1% | outcome [5] | outcome [6] | outcome [7] | outcome [8]
active: growth inhibition [1] 69% | growth inhibition [4] 91%

CCN(CCCN1CCCCC1)c1cc(C)nc(Nc2ccc(C)cc2)n1
inactive: growth inhibition [1] 10% | inhibition [2] 17% | inhibition [3] -1% | outcome [5] | outcome [6] | outcome [7] | outcome [8]
active: growth inhibition [4] 101%

O=C(Nc1ccc2c(c1)CCN2C1CCN(Cc2csc3ccccc23)C1)c1ccco1 (stereo not given)
inactive: inhibition [2] -5% | inhibition [3] -2% | outcome [5] | outcome [6] | outcome [7] | outcome [8]
active: growth inhibition [1] 95% | growth inhibition [4] 95%

O=c1c(Br)ccccc1Br
inactive: growth inhibition [1] 41% | inhibition [3] 0% | outcome [5] | outcome [6] | outcome [7] | outcome [8]
active: inhibition [2] 98% | growth inhibition [4] 94%

N#Cc1ccc(NC(=O)Nc2ccc(OC(F)(F)F)cc2)cc1
active: growth inhibition [1] 91% | growth inhibition [4] 98%
inactive: inhibition [2] 43% | inhibition [3] 0% | outcome [5] | outcome [6] | outcome [7] | outcome [8]

Clc1ccc(NC(=NCCCCCCCN=C(Nc2ccc(Cl)cc2)Nc2ccc(Cl)cc2)Nc2ccc(Cl)cc2)cc1
active: growth inhibition [1] 99% | inhibition [2] 100% | growth inhibition [4] 101%
inactive: inhibition [3] 0% | outcome [5] | outcome [6] | outcome [7] | outcome [8]

O=C(Nc1ccc2c(c1)CCC2)c1ccc(CN2CCCN(Cc3cccc(O)c3)CC2)cc1
active: growth inhibition [4] 88%
inactive: growth inhibition [1] 46% | inhibition [2] 45% | inhibition [3] -1% | outcome [5] | outcome [6] | outcome [7] | outcome [8]

COc1cc(F)c2nccc([C@@H](O)CN3CC[C@H](NCc4ccc5c(n4)NC(=O)CS5)[C@H](F)C3)c2c1
inactive: inhibition [2] 32% | inhibition [3] 5% | outcome [5] | outcome [6] | outcome [7] | outcome [8]
active: growth inhibition [1] 80% | growth inhibition [4] 87%

Cc1[nH]c(C)c(-c2ccc(-c3ccc(OC(F)(F)F)cc3)nc2)c(=O)c1Br
active: growth inhibition [1] 97% | growth inhibition [4] 97%
inactive: inhibition [2] 26% | inhibition [3] 3% | outcome [5] | outcome [6] | outcome [7] | outcome [8]

CC(=O)c1cccc(NC(=O)c2ccc(Cl)c(S(=O)(=O)N3CCc4ccccc43)c2)c1
inactive: growth inhibition [1] 11% | inhibition [2] 13% | inhibition [3] 0% | outcome [5] | outcome [6] | outcome [7] | outcome [8]
active: growth inhibition [4] 93%

CC(=O)NC(c1cccs1)c1cc(Cl)c2cccnc2c1O (stereo not given)
inactive: inhibition [3] -2% | outcome [5] | outcome [6] | outcome [7] | outcome [8]
active: growth inhibition [1] 93% | inhibition [2] 65% | growth inhibition [4] 94%

Cc1nc(-c2ccc(-c3ccc(C(=O)Nc4ccc(Cl)c(N5CCN(C)CC5)c4)cc3)c(C)c2)no1
active: growth inhibition [4] 101%
inactive: growth inhibition [1] 47% | inhibition [2] 23% | inhibition [3] 4% | outcome [5] | outcome [6] | outcome [7] | outcome [8]

CS(=O)(=O)CCOCc1ccc(-c2ccc3ncnc(Nc4ccc(OCc5cccc(F)c5)c(Cl)c4)c3c2)o1
active: growth inhibition [4] 96%
inactive: growth inhibition [1] 43% | inhibition [2] 1% | inhibition [3] 5% | outcome [5] | outcome [6] | outcome [7] | outcome [8]
